Here are results for 17 compounds from PubChem BioAssay (NCI).

Several values for one entry are separate records, joined by “and”; a condition that tells them apart may be missing. Identical values can stand only once. The panel holds about 83,000 compounds, 20% with a hit somewhere; the sample as a whole holds those more often.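 Compound tested at a single concentration for 48 hours in 96-well plates; a percent growth value below 10 was scored as active.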 Activity calls are given as the source filed them.

Among the test systems are SR leukemia; RPMI-8226 leukemia; OVCAR-8 ovarian; OVCAR-5 ovarian; OVCAR-4 ovarian; SK-OV-3 ovarian; IGROV1 ovarian; OVCAR-3 ovarian; HS 578T breast; NCI/ADR-RES ovarian.
Holding throughout (assay): NCI-60 one-dose screen, 48 h (100 = growth as untreated, 0 = no growth, -100 = all killed)
Holding throughout (conditions): 10 µM unless noted

Take `CCc1ccc(OC(=O)CCl)cc1`: the growth in the assay with SR leukemia is 101% (inactive); in the assay on RPMI-8226 leukemia, 111% (inactive); in the assay with OVCAR-8 ovarian it was 101% (inactive); in the assay on OVCAR-5 ovarian, 107% (inactive); with OVCAR-4 ovarian, 95.6% (inactive); in the assay with SK-OV-3 ovarian, 112% (inactive). In addition, the growth was 108% (inactive) with IGROV1 ovarian, 104% (inactive) in the assay with OVCAR-3 ovarian, 110% (inactive) in the assay on HS 578T breast and 103% (inactive) in the assay with NCI/ADR-RES ovarian.
For the compound `CCC/C(=N/NC(N)=O)c1ccco1`, the growth with SR leukemia was 96.1% (inactive); with RPMI-8226 leukemia, 95.2% (inactive); in the assay on OVCAR-8 ovarian, 98% (inactive); in the assay on OVCAR-5 ovarian it was 91.2% (inactive); in the assay with OVCAR-4 ovarian, 102% (inactive); in the assay on SK-OV-3 ovarian, 91.6% (inactive). The growth in the assay on IGROV1 ovarian was 104% (inactive); with OVCAR-3 ovarian, 117% (inactive); in the assay on HS 578T breast it was 97.5% (inactive); with NCI/ADR-RES ovarian it was 100% (inactive).
As for `COC(=O)c1nc(=S)[nH]c(C(=O)OC)c1C(=O)c1ccccc1`, the growth with SR leukemia is 113% (inactive); in the assay with RPMI-8226 leukemia it was 107% (inactive); in the assay on OVCAR-8 ovarian it was 110% (inactive); in the assay with OVCAR-5 ovarian, 106% (inactive); in the assay with OVCAR-4 ovarian, 106% (inactive); in the assay with SK-OV-3 ovarian it was 111% (inactive). The growth was 101% (inactive) with IGROV1 ovarian, 112% (inactive) in the assay with OVCAR-3 ovarian, 99% (inactive) in the assay with HS 578T breast and 108% (inactive) with NCI/ADR-RES ovarian.
Consider `COc1ccc(CCO)cc1`, for which the growth was 75.6% (inactive) in the assay on SR leukemia; 110% (inactive) with RPMI-8226 leukemia; 101% (inactive) in the assay with OVCAR-8 ovarian; 103% (inactive) in the assay with OVCAR-5 ovarian; 111% (inactive) in the assay on OVCAR-4 ovarian; 109% (inactive) with SK-OV-3 ovarian. Moreover, the growth in the assay on IGROV1 ovarian was 99.6% (inactive); with OVCAR-3 ovarian it was 111% (inactive); in the assay with HS 578T breast, 98.2% (inactive); in the assay with NCI/ADR-RES ovarian, 108% (inactive).
With `CC(O)CCNC(c1ccccc1)C(O)c1ccccc1` (stereo not given), the growth in the assay on SR leukemia was 105% (inactive); in the assay with RPMI-8226 leukemia, 89.7% (inactive); with OVCAR-8 ovarian it was 104% (inactive); in the assay with OVCAR-5 ovarian, 109% (inactive); in the assay on OVCAR-4 ovarian, 107% (inactive); in the assay on SK-OV-3 ovarian, 107% (inactive). In addition, the growth in the assay on IGROV1 ovarian was 95.9% (inactive); in the assay on OVCAR-3 ovarian, 132% (inactive); with HS 578T breast, 110% (inactive); in the assay with NCI/ADR-RES ovarian, 110% (inactive).
For the compound `CCCCCc1cc[n+](CC(=O)c2ccccc2)cc1`, the growth in the assay on SR leukemia is 115% (inactive) and 100% (inactive); in the assay on RPMI-8226 leukemia it was 104% (inactive) and 107% (inactive); in the assay with OVCAR-8 ovarian it was 97.2% (inactive) and 99.3% (inactive); in the assay on OVCAR-5 ovarian, 97.6% (inactive) and 101% (inactive); in the assay on OVCAR-4 ovarian, 110% (inactive) and 85.2% (inactive); in the assay on SK-OV-3 ovarian, 101% (inactive) and 105% (inactive). The growth in the assay on IGROV1 ovarian is 91.6% (inactive) and 108% (inactive); with OVCAR-3 ovarian, 94.9% (inactive) and 105% (inactive); with HS 578T breast it was 106% (inactive); with NCI/ADR-RES ovarian, 98.6% (inactive) and 103% (inactive).
As to `CCOC(=O)c1csc(N)n1`, the growth in the assay on SR leukemia is 102% (inactive); with RPMI-8226 leukemia, 83.7% (inactive) and 97.4% (inactive); in the assay on OVCAR-8 ovarian, 97.4% (inactive); with OVCAR-5 ovarian it was 106% (inactive) and 104% (inactive); in the assay with OVCAR-4 ovarian, 104% (inactive) and 94.9% (inactive); with SK-OV-3 ovarian, 101% (inactive) and 98% (inactive). Moreover, the growth was 56.3% (inactive) and 109% (inactive) in the assay on IGROV1 ovarian; 108% (inactive) and 107% (inactive) in the assay with OVCAR-3 ovarian; 95.1% (inactive) and 101% (inactive) in the assay on HS 578T breast; 111% (inactive) and 104% (inactive) in the assay with NCI/ADR-RES ovarian.
In the case of `CCOCCC(=O)O`, the growth was 109% (inactive) in the assay on SR leukemia; 107% (inactive) with RPMI-8226 leukemia; 109% (inactive) in the assay with OVCAR-8 ovarian; 101% (inactive) in the assay with OVCAR-5 ovarian; 104% (inactive) in the assay with OVCAR-4 ovarian; 102% (inactive) in the assay with SK-OV-3 ovarian. The growth with IGROV1 ovarian was 114% (inactive); in the assay with OVCAR-3 ovarian, 115% (inactive); in the assay on HS 578T breast, 98.7% (inactive); in the assay on NCI/ADR-RES ovarian, 107% (inactive).
As to `O=C(O)Cc1cc(=O)[nH]n(-c2ccccc2)c1=O`, the growth in the assay on SR leukemia is 88.9% (inactive); with RPMI-8226 leukemia, 117% (inactive); in the assay with OVCAR-8 ovarian, 90% (inactive); in the assay with OVCAR-5 ovarian, 100% (inactive); in the assay with OVCAR-4 ovarian it was 103% (inactive); with SK-OV-3 ovarian, 98% (inactive). Besides, the growth in the assay with IGROV1 ovarian was 115% (inactive); in the assay with OVCAR-3 ovarian it was 110% (inactive); in the assay with HS 578T breast it was 117% (inactive); in the assay with NCI/ADR-RES ovarian, 115% (inactive).
Regarding `Nc1c(Cl)cc2c(c1Br)C(=O)c1ccccc1C2=O`, the growth in the assay with SR leukemia was 78.4% (inactive); in the assay on RPMI-8226 leukemia, 98.3% (inactive); with OVCAR-8 ovarian, 89.3% (inactive); in the assay on OVCAR-5 ovarian it was 98.5% (inactive); in the assay with OVCAR-4 ovarian, 106% (inactive); in the assay with SK-OV-3 ovarian, 84% (inactive). In addition, the growth was 71.6% (inactive) with IGROV1 ovarian, 117% (inactive) with OVCAR-3 ovarian, 98% (inactive) in the assay with HS 578T breast and 92.4% (inactive) in the assay on NCI/ADR-RES ovarian.
As to `CCOC(=O)c1ccncc1`, the growth was 101% (inactive) with SR leukemia; 106% (inactive) with RPMI-8226 leukemia; 112% (inactive) with OVCAR-8 ovarian; 107% (inactive) in the assay with OVCAR-5 ovarian; 117% (inactive) with OVCAR-4 ovarian; 105% (inactive) with SK-OV-3 ovarian. The growth in the assay on IGROV1 ovarian is 111% (inactive); with OVCAR-3 ovarian, 105% (inactive); with HS 578T breast, 101% (inactive); in the assay on NCI/ADR-RES ovarian, 110% (inactive).
As to `O=C1c2ccccc2CN1c1ccccc1`, the growth in the assay with SR leukemia is 84.5% (inactive); with RPMI-8226 leukemia, 107% (inactive); with OVCAR-8 ovarian, 104% (inactive); in the assay with OVCAR-5 ovarian, 98% (inactive); in the assay with OVCAR-4 ovarian it was 99.3% (inactive); with SK-OV-3 ovarian, 105% (inactive). In addition, the growth with IGROV1 ovarian was 123% (inactive); with OVCAR-3 ovarian it was 108% (inactive); in the assay on HS 578T breast, 115% (inactive); in the assay on NCI/ADR-RES ovarian, 105% (inactive).
In the case of `Nc1nc(=S)c2[nH]cnc2[nH]1`, the growth in the assay on SR leukemia was 5.87% (active) and 0.643% (active); in the assay on RPMI-8226 leukemia it was 1.54% (active) and -23.5% (active); in the assay with OVCAR-8 ovarian it was 12% (inactive); in the assay on OVCAR-5 ovarian it was -30.1% (active); in the assay with OVCAR-4 ovarian, 25.1% (inactive) and 44% (inactive); in the assay on SK-OV-3 ovarian, 5.43% (active) and 6.69% (active). In addition, the growth with IGROV1 ovarian was 27.3% (inactive) and 36.7% (inactive); in the assay with OVCAR-3 ovarian, -20.3% (active) and 11.4% (inactive); in the assay with HS 578T breast, 54.1% (inactive); in the assay with NCI/ADR-RES ovarian, 18.2% (inactive) and -50.1% (active).
For the compound `Cc1ccc(C(=O)c2ccc(C)cc2)cc1`, the growth was 84.3% (inactive) and 110% (inactive) in the assay with SR leukemia; 86.8% (inactive) and 96.4% (inactive) in the assay on RPMI-8226 leukemia; 94.3% (inactive) and 109% (inactive) in the assay on OVCAR-8 ovarian; 103% (inactive) in the assay with OVCAR-5 ovarian; 87.2% (inactive) and 117% (inactive) in the assay with OVCAR-4 ovarian; 101% (inactive) and 107% (inactive) in the assay on SK-OV-3 ovarian. For the same compound, the growth with IGROV1 ovarian is 86.3% (inactive) and 99% (inactive); in the assay on OVCAR-3 ovarian, 99.1% (inactive) and 105% (inactive); in the assay with HS 578T breast, 101% (inactive); in the assay with NCI/ADR-RES ovarian, 93% (inactive).
`O=C1C2=C(Nc3cc(Cl)ccc3N2)OC1c1c[nH]c2ccc(COc3ccccc3)cc12` (stereo not given): the growth in the assay with SR leukemia was 85.4% (inactive); in the assay with RPMI-8226 leukemia, 59.3% (inactive); in the assay with OVCAR-8 ovarian, 46.9% (inactive); in the assay on OVCAR-5 ovarian, 88.2% (inactive); in the assay with OVCAR-4 ovarian, 31.8% (inactive); in the assay with SK-OV-3 ovarian, 26.7% (inactive). The growth with IGROV1 ovarian is 65.3% (inactive); in the assay on OVCAR-3 ovarian, 55.1% (inactive); in the assay on HS 578T breast, 29.6% (inactive); in the assay on NCI/ADR-RES ovarian, 51.4% (inactive).
For `O=[N+]([O-])c1ccc(N/N=C/C2CCCCCC2)c([N+](=O)[O-])c1`, the growth is 82.9% (inactive) in the assay with SR leukemia; 90.3% (inactive) in the assay with RPMI-8226 leukemia; 102% (inactive) in the assay with OVCAR-8 ovarian; 99.1% (inactive) in the assay on OVCAR-5 ovarian; 98.5% (inactive) in the assay with OVCAR-4 ovarian; 102% (inactive) in the assay on SK-OV-3 ovarian. The growth in the assay on IGROV1 ovarian is 91% (inactive); with OVCAR-3 ovarian it was 99.8% (inactive); with HS 578T breast, 96.9% (inactive); in the assay with NCI/ADR-RES ovarian it was 104% (inactive).
Turning to `N#Cc1c[nH]n2ccnc12`, the growth is 120% (inactive) in the assay with SR leukemia; 112% (inactive) with RPMI-8226 leukemia; 98.2% (inactive) with OVCAR-8 ovarian; 107% (inactive) with OVCAR-5 ovarian; 118% (inactive) with OVCAR-4 ovarian; 95.3% (inactive) with SK-OV-3 ovarian. Moreover, the growth was 93.1% (inactive) with IGROV1 ovarian, 110% (inactive) with OVCAR-3 ovarian, 117% (inactive) in the assay with HS 578T breast and 105% (inactive) in the assay with NCI/ADR-RES ovarian.
